# KB-3-1 tox – KB-3-1 parental cell cytotoxicity. Potency, µM (doses to about 46.1 µM), usual class: cytotoxic. 400,000 compounds, 1.4% hits. KB-3-1 viability, CellTiter-Glo ATP luminescence, 72 h; further: on the % scale 0 is the no-effect control and ±100 the full control effect; nearly all actives have a fitted effect of over 60% in size
#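 Cytotoxicity measured as CellTiter-Glo luminescence after 72 h at 37 C. Compound titrations were pinned onto drug-naive KB-3-1 parental adenocarcinoma cells grown in DMEM with 10% FBS, and normalized data fitted to concentration-response curves.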
# MCF10A rereplic – induces DNA re-replication in MCF 10a normal breast cells; MCF 10A DNA re-replication, Hoechst nuclear intensity, 48 h; Potency, µM (highest dose often 46.1 µM), without a hit: at the top dose activity, positive = re-replication, hits mostly activators; 350,000 compounds, 2.9% hits; AID 624296; further: % of control where 0% means no effect; nearly all actives have a fitted effect of over 50% in size
# KB-V1 cytotox – KB-V1 MDR subline cytotoxicity; 400,000 compounds, 3.4% hits; KB-V1 MDR cells viability, CellTiter-Glo, 72 h; Potency, µM (doses to about 46.1 µM), usual class: cytotoxic; further: on the % scale 0 is the no-effect control and ±100 the full control effect; nearly all actives have a fitted effect of over 60% in size
#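 KB-V1, DMEM (no phenol red) + 10% FBS; cpd pin-transferred, titration series; 72 h, 37 degrees C; CellTiter-Glo, luminescence. Data normalized, curve-fit.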
# TSG101-PTAP inh – blocks PTAP/TSG101 interaction to inhibit HIV-1 budding; Q99816; Fluorescence polarization, FITC-PTAP peptide / Tsg101 binding; Potency, µM (series often up to 115 µM), without a hit: top-dose activity change, negative = inhibition, actives largely listed as inhibitors; 340,000 tested, under 10 active; active means well fitted inhibition curve with a large enough effect in the main read-out, with a control signal flat, not every such curve was filed as active; inconclusive means small, poorly fitted or top-dose-only effect, or effect the other way, or a change in a side signal; inactive means no such curve, though single readings can be large or run the other way; further: % of control where 0% means no effect
#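 Fluorescence anisotropy tracks displacement of a FITC-tagged PTAP peptide (50 nM) from the Tsg101 binding domain (10 uM), following a 20 min room-temperature incubation at pH 7.5.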
# RGS4 inhibitor – blocks human RGS4-accelerated GTP hydrolysis; Transcreener GDP fluorescence polarization, RGS4-accelerated GTP hydrolysis; Potency, µM (top dose mostly 114 µM), for the others: at the top dose activity change, negative = inhibition, usual class: inhibitors; 390,000 compounds, 0.039% hits; AID 504845; further: on the % scale 0 is the no-effect control and ±100 the full control effect; nearly all actives have a fitted effect of over 75% in size
# Target sequence (P49798 whole entry, looked up): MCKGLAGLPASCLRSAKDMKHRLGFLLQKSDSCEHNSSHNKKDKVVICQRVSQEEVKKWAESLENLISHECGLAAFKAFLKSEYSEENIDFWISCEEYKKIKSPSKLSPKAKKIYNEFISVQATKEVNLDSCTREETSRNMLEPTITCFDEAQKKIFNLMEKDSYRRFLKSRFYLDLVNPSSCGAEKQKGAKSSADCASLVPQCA
#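 MLSMR compounds (23 nl, pin-transferred) preincubated 10 min at room temperature with a 500nM (2x) first reagent, then RGS4 at 900nM (2x) plus Transcreener GDP mix added; fluorescence polarization (620/688 nm) read before and after 90 min at 30 °C.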
# SW480 rerep – induces DNA re-replication in SW480 colon adenocarcinoma cells. Potency, µM (doses to about 46.1 µM), for the others: at the top dose re-replication activation, actives largely listed as activators. 340,000 compounds, 1.8% hits. SW480 DNA re-replication, Hoechst DNA content imaging, 48 h; further: % of control where 0% means no effect; nearly all actives have a fitted effect of over 55% in size
#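 SW480 cells exposed to compounds for 48 hr at 37 C, 5% CO2, then Hoechst-stained 40 min. Nuclear DNA content imaged by fluorescence scanning (405 nm excitation, 500-530 nm emission); re-replication scored as increased high-intensity nuclei.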
# * hit, by the source's call; i = inactive; u = inconclusive; x = not tested or not shown; [ ] = remark or other dose. An excerpt weighted towards active compounds, which were near 6.6% of everything screened. Unless noted, the call rests on the fitted dose curve; in most records, active means well fitted curve in the direction sought with a large enough effect; inconclusive means small, poorly fitted or top-dose-only effect, or another doubt; inactive means no such curve, though single readings can be large; an effect the other way counts as inactive or inconclusive. Potency means the concentration at half of the fitted maximal effect.
SMILES,KB-3-1 tox,MCF10A rereplic,KB-V1 cytotox,TSG101-PTAP inh,RGS4 inhibitor,SW480 rerep
Cc1nc2c(C(=O)N3CCCC3)cnn2c(C)c1Cc1c(F)cccc1Cl,i,1.8%,23.1µM*,-5.2%,23.3%,1.0%
O=C(Nc1nc(-c2ccccc2)cs1)c1ccc(=O)[nH]c1,u,16.1%,18.4µM*,-2.8%,-18.8%,-8.2%
O=C(Nc1nc(-c2ccccn2)cs1)c1ccc(Cl)s1,u,-0.2%,u,6.9%,11.6%,11.9%
CC(C)c1ccc2oc(-c3cc(NC(=O)c4cccnc4)ccc3Cl)nc2c1,i,x,i,x,2.2%,x
Cc1cc(C)c(C(=O)/C=C/c2ccc3c(c2)OCO3)c(=O)[nH]1,u,u,u,2.5%,-17.3%,u
COC(=O)[C@]12CCCCC=C1N(Cc1ccc3c(c1)OCO3)C(=O)[C@H](CC(=O)NCc1cccc3ccccc13)C2,u,x,23.1µM*,x,x,x
COc1ccc(CCC(=O)Nc2ccc(C)c([N+](=O)[O-])c2)cc1,i,18.8%,20.6µM*,-0.8%,-23.7%,13.6%
CSc1nnc(-c2sccc2OCc2ccc(C)cc2)n1C,u,u,18.4µM*,-5.3%,-11.3%,u
CCn1c(COc2ccccc2C)nnc1SCC(=O)N1CCN(c2ccccc2)CC1,u,-3.7%,8.2µM*,-9.2%,-15.9%,0.6%
CC(NC(=O)/C(=C/c1ccc(OC(F)F)cc1)c1ccccc1)c1ccccc1 (configuration not stated),u,u,6.51µM*,-4.3%,3.1%,19.1%
CC1(C(=O)Nc2cccnc2)Cc2c(-c3ccc4c(c3)OCO4)ccnc2O1 (configuration not stated),14.6µM*,x,u,x,x,x
CCC(CCc1ccccn1)C(=O)c1ccccc1 (configuration not stated),i,11.8%,u,-3.5%,-33.7%,17.3%
COc1ccc(-n2c(COc3ccc(C)cc3)nnc2SCc2ccc(C#N)cc2)cc1,i,5.8%,6.51µM*,-4.7%,-10.9%,1.1%
CCCCN(C)CCCNC(=O)Cn1ncc2c3ccccc3n(Cc3ccccc3F)c2c1=O,u,x,i,x,16.4%,x
Cc1csc2nc(COC(=O)c3ccccc3NC(=O)COc3ccccc3F)cc(=O)n12,x,x,x,x,-12.0%,x
CO/N=C(/C(=O)N[C@@H]1C(=O)N2C(C(=O)O)=CCS[C@H]12)c1csc(N)n1,x,1.4%,x,x,x,-0.1%
COc1ccc(OC)c(NC(=O)Cc2csc(NC(=O)Nc3ccccc3OC)n2)c1,i,u,u,-1.9%,-31.8%,1.0%
Clc1nssc1=Nc1ccccc1,i,-4.3%,i,2.1%,u,-4.5%
CCc1nnc(NC(=O)CSc2nc3c([nH]c4ccccc43)c(=O)n2-c2ccc(Cl)cc2)s1,i,x,i,x,-8.6%,x
O=S(=O)(C/C(=C/CO)S(=O)(=O)c1ccccc1)c1ccccc1,u,0.82µM*,u,-1.1%,-36.4%,1.16µM*
CN(CC(=O)NCc1ccc2c(c1)OCO2)S(=O)(=O)c1ccc(Cl)cc1,i,-0.1%,i,-1.8%,15.6%,-1.7%
Cc1ccc(NS(=O)(=O)c2ccc(-c3cc(C)no3)cc2)c(C)c1,x,x,x,x,4.3%,x
O=C(COc1ccccc1Br)NC1CC1,i,-2.2%,i,1.2%,-24.0%,7.8%
Cc1csc2c(NCCCN3CCOCC3)ncnc12,i,3.9%,i,5.6%,-2.8%,-19.8%
CCCCC(CC)CNC(=O)CCCCCn1c(=O)[nH]c2ccsc2c1=O (configuration not stated),i,x,i,x,-10.7%,x
CCOC(=O)CN1C(=O)S/C(=C/c2ccc3c(c2)n(C)c(=O)n3C)C1=O,i,14.4%,i,-0.3%,-33.7%,-6.3%

# Source: PubChem BioAssay
